# The panel holds about 83,000 compounds, 20% with a hit somewhere; the sample as a whole holds those more often.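 In brief: 96-well plates, 48 h treatment, single concentration, percent growth endpoint.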 Values without a mark were called inactive. Active and inactive are the calls of the source. The calls were made as follows: active = growth percent below 10; inactive = the rest.
# How the values were obtained:
# Assay in all cases: NCI-60 one-dose screen, 48 h (100 = growth as untreated, 0 = no growth, -100 = all killed)
# [1] = test system: NCI-H322M lung; conditions: 10 µM
# [2] = test system: HOP-62 NSCLC; conditions: 10 µM
# [3] = test system: A549/ATCC NSCLC; conditions: 10 µM
# [4] = test system: COLO 205 colon; conditions: 10 µM
# [5] = test system: DU-145 prostate; conditions: 10 µM
# [6] = test system: MALME-3M melanoma; conditions: 10 µM
# [7] = test system: SF-268 CNS; conditions: 10 µM
# [8] = test system: SF-295 CNS; conditions: 10 µM
# [9] = test system: SF-539 CNS; conditions: 10 µM
# [10] = test system: UACC-257 melanoma; conditions: 10 µM
# [11] = test system: M14 melanoma; conditions: 10 µM
# [12] = test system: HCT-15 colon; conditions: 10 µM
# [13] = test system: HT29 colon; conditions: 10 µM
# [14] = test system: SNB-75 CNS; conditions: 10 µM
# [15] = test system: SNB-19 CNS; conditions: 10 µM
# [16] = test system: SK-MEL-5 melanoma; conditions: 10 µM
# [17] = test system: UACC-62 melanoma; conditions: 10 µM
# [18] = test system: SK-MEL-28 melanoma; conditions: 10 µM
# [19] = test system: SK-MEL-2 melanoma; conditions: 10 µM
# [20] = test system: HL-60(TB) leukemia; conditions: 10 µM unless noted
Structure (SMILES),growth [1],growth [2],growth [3],growth [4],growth [5],growth [6],growth [7],growth [8],growth [9],growth [10],growth [11],growth [12],growth [13],growth [14],growth [15],growth [16],growth [17],growth [18],growth [19],growth [20]
O=C(/C=C/c1ccco1)c1nc2ccccc2n1Cc1ccc(F)cc1,79.2%,87.6%,62.2%,81.9%,56.6%,59.9%,63.4%,76%,64.6%,62.7%,88.2%,32.3%,68%,28.7%,77.7%,86.5%,45.4%,81.8%,69.9%,15.8%
CC(C)N=C([Se])NC(=O)c1cccs1,-2.73% (active),-2.97% (active),17.6%,84.7%,-14.3% (active),102%,59.4%,-14% (active),-63.3% (active),39.3%,8.28% (active),34.9%,27.9%,-28.6% (active),4.61% (active),-59.7% (active),27.5%,60.2%,-57.7% (active),56%
COC(=O)C[C@](O)(CCC(C)C)C(=O)O[C@H]1C(OC)=C[C@@]23CCCN2CCc2cc4c(cc2[C@@H]13)OCO4,-9.27% (active),4.64% (active),-20.5% (active),-55.4% (active),-24.1% (active),-45.1% (active),-21.7% (active),-23.6% (active),-51.4% (active),-30.9% (active),-76.4% (active),-29.7% (active),-47.5% (active),-48.8% (active),-28.3% (active),-70.4% (active),-25.2% (active),-32.9% (active),-46.4% (active),-38.5% (active)
COc1cc2cc(C(=O)N3C[C@@H](CCl)c4c3cc(OC(=O)N3CCN(C(=O)CCC(=O)N5CCN(C)CC5)[C@@H]5CSSC[C@@H]53)c3ccccc43)[nH]c2c(OC)c1OC,-7.14% (active),-55.3% (active),-59.7% (active),-65.6% (active),-4.3% (active),-99.3% (active),-28.4% (active),-88.5% (active),-91.8% (active),-71.7% (active),-81.7% (active),-87.4% (active),-84.3% (active),-90.1% (active),-50.2% (active),-100% (active),-64% (active),-94.4% (active),-83.3% (active),-37.6% (active)
O=C(/C=C/c1ccco1)c1nc2ccccc2n1Cc1ccc(Br)cc1,62.2%,57%,47.3%,69.7%,28.1%,44.2%,45.4%,53.5%,26.7%,36.9%,26.2%,9.97% (active),29.3%,33.6%,54.4%,57.5%,28.7%,56.2%,46.2%,16%
O=C(/C=C/c1ccc(Cl)cc1)c1nc2ccccc2n1Cc1ccc(F)cc1,53.5%,17.7%,44.7%,71.9%,37.6%,49.9%,39.9%,50.7%,-41.7% (active),51.4%,16.1%,-1.45% (active),5.22% (active),60.9%,25%,69%,23.5%,38.9%,68.3%,-2.58% (active)
COC(=O)c1ccc(-n2cc(CCCN(CCNc3ccnc4cc(Cl)ccc34)C(=O)CCC(=O)O[C@@H]3O[C@@H]4OC5(C)CC[C@H]6[C@H](C)CC[C@@H]([C@H]3C)[C@@]46OO5)nn2)cc1,71%,64.5%,44.4%,14.8%,59.8%,-61.5% (active),59.2%,43.8%,39%,35%,47.1%,-4.92% (active),5.91% (active),67.3%,63.7%,-70.1% (active),36.8%,16.3%,29.4%,-30.7% (active)
Cc1c2oc3c(C)ccc(C(=O)N[C@@H]4C(=O)N[C@H](C(C)C)C(=O)N5CCC[C@H]5C(=O)N(C)CC(=O)N(C)[C@@H](C(C)C)C(=O)OC4C)c3nc-2c(C(=O)N[C@@H]2C(=O)N[C@H](C(C)C)C(=O)N3CC(=O)C[C@H]3C(=O)N(C)CC(=O)N(C)[C@@H](C(C)C)C(=O)OC2C)c(N)c1=O (some centres undefined),4.93% (active),-21% (active),8.06% (active),-71% (active),12.8%,-14.5% (active),-9.63% (active),1.34% (active),-28.4% (active),-28% (active),-8.68% (active),3.67% (active),1.14% (active),-70.6% (active),4.37% (active),-48.6% (active),-57.5% (active),-27.8% (active),-68.5% (active),
CCOC(=O)C1=C(Nc2ccccc2)C(=O)OC12C(=O)Nc1ccccc12 (centres undefined),103%,97.6%,112%,119%,114%,102%,95.7%,107%,97.6%,101%,105%,105%,111%,80.6%,96.4%,107%,93.5%,107%,99.9%,102%
O=C(/C=C/c1ccc(F)cc1)c1nc2ccccc2n1Cc1ccc(F)cc1,40.5%,-1.76% (active),27.2%,-32% (active),18.4%,-23.8% (active),16.2%,-10.9% (active),-63.5% (active),25.6%,-3.51% (active),-61% (active),-30.5% (active),20.6%,13.8%,21.1%,-41.7% (active),-15.8% (active),21.3%,6.99% (active)
O=C([Se]C1C=CCCC1)c1ccc(C(=O)[Se]C2C=CCCC2)s1 (centres undefined),-28.5% (active),-50.6% (active),-7.22% (active),-95.7% (active),-3.45% (active),-85.7% (active),0.795% (active),-44.2% (active),-100% (active),-74.7% (active),-81.2% (active),-25.1% (active),-25.6% (active),-77.6% (active),-93.8% (active),-88.8% (active),-89.2% (active),-79.4% (active),-37.7% (active),1.11% (active)
COc1cc2cc(C(=O)N3C[C@@H](CCl)c4c3cc(OC(=O)N3CCN(C)[C@@H]5CSSC[C@H]53)c3ccccc43)[nH]c2c(OC)c1OC,-12.4% (active),-19.1% (active),-58.4% (active),-59.2% (active),1.52% (active),-92% (active),2.46% (active),-43.2% (active),-96% (active),-46.3% (active),-76.2% (active),-18.7% (active),-50.7% (active),-74.3% (active),-15.4% (active),-100% (active),-92.9% (active),-94.8% (active),-91.8% (active),-43.4% (active)
COc1cc2cc(C(=O)N3C[C@@H](CCl)c4c3cc(OC(=O)N3CCN(C)[C@@H]5CSSC[C@@H]53)c3ccccc43)[nH]c2c(OC)c1OC,-7.87% (active),-32.3% (active),7.2% (active),-55.6% (active),-4.86% (active),-70.3% (active),-17.8% (active),-8.99% (active),-72.4% (active),-15.4% (active),-79% (active),1.23% (active),-6.59% (active),-87.6% (active),-9.25% (active),-32.2% (active),-91.4% (active),-62.6% (active),-89% (active),1.55% (active)
COP(=O)(CC(F)(F)C(F)(F)F)OC,109%,99.7%,87.4%,-59.3% (active),9.69% (active),-59.1% (active),88.4%,100%,4.99% (active),-36.5% (active),-65.3% (active),-15.2% (active),-35.5% (active),87.5%,101%,80.8%,65.3%,-58.1% (active),25.2%,8.78% (active)
CC12OOC(C)(OO1)C2CCC(=O)OCCNc1ccnc2cc(Cl)ccc12 (centres undefined),96.6%,96.8%,9.38% (active),-54.4% (active),-53.9% (active),-73% (active),97%,83%,35.6%,82.1%,14.6%,-73.2% (active),-59.8% (active),90.5%,97.6%,36.5%,88.1%,93%,107%,-40.3% (active)
